Assay results as given in PubChem BioAssay (NCI).
This is part of a sample that, as a whole, favours compounds with a hit. Of some 83,000 tested, about 20% had one in any assay.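 48-hour exposure, single concentration, 96-well plates; percent growth endpoint where 0 means no net growth. Active: below 10.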 Activity calls are given as the source filed them.

Legend:
Assay in all cases: NCI-60 one-dose screen, 48 h (100 = growth as untreated, 0 = no growth, -100 = all killed)
Details in all cases: 10 µM unless noted
[1] = tested on: NCI-H23 lung
[2] = tested on: NCI-H226 lung
[3] = tested on: NCI-H322M lung
[4] = tested on: HOP-62 NSCLC
[5] = tested on: NCI-H460 lung
[6] = tested on: HOP-92 NSCLC
[7] = tested on: NCI-H522 lung
[8] = tested on: A549/ATCC NSCLC
[9] = tested on: 786-0 renal
[10] = tested on: COLO 205 colon
[11] = tested on: DU-145 prostate
[12] = tested on: K-562 leukemia
[13] = tested on: MALME-3M melanoma
[14] = tested on: MDA-MB-231 breast
[15] = tested on: RXF 393 renal
[16] = tested on: SF-268 CNS
[17] = tested on: SF-295 CNS
[18] = tested on: SF-539 CNS
[19] = tested on: UACC-257 melanoma
[20] = tested on: M14 melanoma

Measured: growth

CCn1c2ccccc2c2cc(NC(=O)Nc3ccc([N+](=O)[O-])cc3C)ccc21
active: [7] 9.7% | [12] 8.55% | [15] -31.1%
inactive: [1] 41.5% | [2] 74.9% | [3] 77.8% | [4] 49.4% | [5] 19.5% | [6] 57.9% | [8] 31.5% | [9] 38.9% | [10] 29.9% | [11] 65.7% | [13] 64.5% | [14] 29.3% | [16] 64.9% | [17] 13.1% | [18] 47% | [19] 20% | [20] 32.6%

Cn1ccc(Nc2nccc(Oc3ccc(C(=O)Nc4cccc(F)c4)c(Cl)c3)n2)c1
inactive: [1] 67.3% | [2] 68% | [3] 48.4% | [4] 100% | [5] 106% | [6] 76.4% | [7] 43.1% | [8] 97.2% | [9] 79.8% | [10] 105% | [11] 47.9% | [12] 70.6% | [13] 94.6% | [14] 99% | [15] 105% | [16] 79.4% | [17] 61.8% | [18] 84.9% | [19] 79.5% | [20] 96.9%

O=C(CCl)N(C1CCCCC1)C1CCCCC1
inactive: [1] 87.9% | [2] 105% | [3] 98.8% | [4] 119% | [5] 107% | [6] 92.8% | [8] 115% | [9] 99.3% | [10] 109% | [11] 112% | [12] 104% | [13] 112% | [14] 120% | [15] 107% | [16] 103% | [17] 98.3% | [18] 105% | [19] 105% | [20] 96.2%
active: [7] -36.8%

Oc1ccc2cc(Br)ccc2c1-c1c(O)ccc2cc(Br)ccc12
inactive: [1] 55.4% | [2] 81.6% | [3] 57.1% | [4] 72.2% | [6] 20% | [7] 53.9% | [8] 44% | [9] 77.8% | [10] 54.7% | [11] 78.2% | [12] 54% | [13] 97.9% | [14] 50.1% | [15] 59.8% | [16] 53.8% | [17] 76.5% | [18] 82% | [19] 82.6% | [20] 58.9%
active: [5] 8.23%

COc1ccc(-c2ccc(C)n2-c2ccc(-c3nc4ccccc4s3)cc2)cc1
inactive: [1] 81.4% | [2] 85.2% | [3] 98.2% | [4] 87.6% | [5] 88.8% | [6] 86.2% | [7] 89.4% | [8] 85.6% | [9] 100% | [10] 94% | [11] 104% | [12] 91.6% | [13] 108% | [14] 68.4% | [15] 94.7% | [16] 96% | [17] 86.5% | [18] 99.3% | [19] 109% | [20] 103%

CCCCCCN1CSC(=S)N(CCCCCC)C1
inactive: [1] 83.6% | [2] 92.3% | [3] 115% | [4] 104% | [5] 100% | [6] 81.5% | [7] 101% | [8] 101% | [9] 99.4% | [10] 106% | [11] 113% | [12] 110% | [13] 95.2% | [14] 97.4% | [15] 106% | [16] 104% | [17] 98.2% | [18] 102% | [19] 104% | [20] 96.5%

COc1ccc(-c2nc(/C=N/Nc3cc(C)nc4ccc(Cl)cc34)c(C)o2)cc1
inactive: [1] 42.1% | [2] 75.6% | [4] 83.2% | [19] 104%
active: [3] -92.5% | [5] -89.2% | [6] -84.8% | [7] -85.2% | [8] -91.6% | [9] -87.5% | [10] -72.8% | [11] -94.1% | [12] -35% | [13] -90.9% | [14] -95.9% | [15] -96.8% | [16] -71.8% | [17] -73.5% | [18] -90% | [20] -75.6%

COc1ccc(CNCCCN2C(=O)c3ccc4c5c(ccc(c35)C2=O)C(=O)N(CCCNCCCCNCCCN)C4=O)c(OC)c1OC
inactive: [1] 23.1% | [2] 23.8% | [3] 30.4% | [4] 19.3% | [5] 19.6% | [6] 51.7% | [8] 25.3% | [9] 22.4% | [11] 36.9% | [14] 28% | [16] 17% | [17] 31.4%
active: [7] 1.57% | [10] -86.1% | [12] 6.82% | [13] -72.5% | [15] 7.45% | [18] 1.73% | [19] -83.3% | [20] 5.46%

COc1ccc2c(c1)C(c1cc(OC)c3c(c1)OCO3)C1=C(COC1=O)N2 (stereo not given)
active: [5] 6.63% | [7] -38.5% | [10] -22.6% | [11] 3.41% | [15] -8.85% | [17] 1.56% | [18] 5.62% | [20] 5.65%
inactive: [1] 38.2% | [2] 27.5% | [3] 51.4% | [4] 36.5% | [6] 26.9% | [8] 14.7% | [9] 29.5% | [12] 12% | [13] 54.2% | [14] 24.4% | [16] 32.2% | [19] 66.1%

Cc1ccc(S(=O)(=O)n2cc(C(=O)C(=O)Nc3ccncc3)c3ccccc32)cc1
inactive: [1] 36.4% | [2] 64.2% | [3] 94.7% | [4] 33.4% | [5] 80.4% | [6] 38.5% | [8] 73.5% | [9] 29.5% | [10] 107% | [11] 22.4% | [12] 23.8% | [13] 48.4% | [14] 42.9% | [16] 44.6% | [17] 16.4% | [18] 15% | [19] 63.3% | [20] 18.1%
active: [7] 1.71% | [15] 9.66%

Nc1cccc(-c2nc3sccn3c2-c2ccnc(NCCCNS(=O)(=O)c3cccc4ccccc34)n2)c1
inactive: [1] 44.3% | [2] 29.8% | [3] 63.5% | [4] 64.3% | [5] 35.5% | [6] 92.4% | [7] 34.9% | [8] 39.2% | [9] 53.9% | [10] 24.1% | [11] 47.9% | [12] 22.6% | [13] 62.2% | [14] 39.5% | [15] 57.4% | [16] 49.2% | [17] 38.3% | [18] 65.9% | [19] 47.9% | [20] 43.8%

O=C(NS(=O)(=O)c1ccc2ccccc2c1)n1cc(-c2ccncc2)c(-c2ccc(Cl)c(O)c2)n1
inactive: [1] 61.5% | [2] 84.9% | [3] 116% | [4] 92.1% | [5] 89.7% | [6] 48.1% | [7] 61.5% | [8] 78% | [9] 99.1% | [10] 105% | [11] 113% | [12] 85.6% | [13] 17.1% | [14] 49.6% | [15] 52.9% | [16] 96.2% | [17] 91.1% | [18] 80.9% | [19] 31.9% | [20] 28.4%

NC1=C(/C(N)=N/O)C(c2ccccc2)c2ccc3ccccc3c2O1 (stereo not given)
inactive: [1] 28.7% | [3] 40% | [4] 26.2% | [6] 29.8% | [8] 21.2% | [9] 29% | [12] 13.2% | [13] 46.4% | [16] 33% | [19] 46.7% | [20] 11.7%
active: [2] 1.84% | [5] 1.37% | [7] 5.81% | [10] -5.32% | [11] 9% | [14] 8.69% | [15] -14.1% | [17] -0.153% | [18] -32.4%
